Data on 20 compounds can be found in ChEMBL document CHEMBL3988442, “University of Dundee, Small-Polar-MMV Screening Library” (2021).

The test concerns the target Shiga toxin 2 (Escherichia coli O157:H7) (UniProt P09385+P09386). Briefly: E. coli 0.157:H7 Shiga Toxin SOP - stx2 screening assay. Details: scale not given: direction of the effect not stated beside the values. The note with it: 30 µM. The class given is functional.
`CCOc1cccc2c1OCC(C(=O)NS(=O)(=O)c1ccc(Cl)cc1)=C2`: the Percent Effect worked out at 17%.

As to `O=C1CCCCN1c1cccc(CNC2CCCC2)c1`, the Percent Effect came to 18%.

Turning to `O=C(NCCCN1CCc2ccccc2C1)c1cccnc1O`, the Percent Effect was -68.5%.

As for `CC(=O)c1cccc(OCCCC(=O)N(C)Cc2cccc(O)c2)c1`, the Percent Effect is -20.2%.

For `O=C(NCc1nn(-c2ccccc2)c2c1CCC2)NC1CC1`, the Percent Effect worked out at 9.96%.

For the compound `Cc1cc(CN(C)C(=O)c2ccc(C(F)(F)F)nc2)no1`, the Percent Effect was -2.99%.

Turning to `CCc1nc(CCNC(=O)C2CCOC2)sc1C` (stereo not given), the Percent Effect came to 30.6%.

Consider `Cc1ccc(C)c(-n2ccc3nc(N4CCCC4)ncc3c2=O)c1`, for which the Percent Effect was -36.3%.

Regarding `O=S(=O)(CCCN1CCCC1Cn1cccn1)c1ccccc1` (stereo not given), the Percent Effect is -4.23%.

As for `Cc1nn(C)cc1CN(C)Cc1cc2c(cc1OC(F)F)OCO2`, the Percent Effect is -11.3%.

Consider `Cn1cc(CN2CC3(CCN(C(=O)c4ccoc4)C3)C2)cn1`, for which the Percent Effect is -8.68%.

`COc1cccc2c1OCC(NC(=O)NCc1cccs1)C2` (stereo not given): the Percent Effect came to 3.63%.

As to `CC(CCc1ccccc1)NC(=O)Nc1cnn(CC(N)=O)c1` (stereo not given), the Percent Effect is -44.2%.

Turning to `Cc1nccn1C1CCCN(C(=O)c2ccc3c(c2)NC(=O)CO3)C1` (stereo not given), the Percent Effect is 24.5%.

Regarding `Cn1cccc1C(=O)N1CCc2ncnc(C3CC3)c2CC1`, the Percent Effect is -1.81%.

`CN(CC1CN(Cc2cn3ccsc3n2)CCO1)c1cccnn1` (stereo not given): the Percent Effect is -9.36%.

As for `Cc1nc(CN2CCCCC2Cn2cncn2)nc2ccccc12` (stereo not given), the Percent Effect is -15.2%.

For the compound `CS(=O)(=O)c1snnc1C1CCN(Cc2ccncc2)CC1`, the Percent Effect worked out at 0.0805%.

Consider `COCCC(=O)N1CC2(CCN(Cc3cccc(Cl)c3)CC2)C1`, for which the Percent Effect was -17.6%.

As to `COC(=O)CCC(=O)N1CCc2[nH]nc(-c3ccc(F)c(F)c3)c2C1`, the Percent Effect is -11.9%.
